The values below come from ChEMBL document CHEMBL3988442, “University of Dundee, Small-Polar-MMV Screening Library” (2021).

The whole screen tested about 48,000 compounds, of which about 13,000 (27%) showed an effect of 50% or more. This is one part of the list.

The assay concerns Wolbachia pipientis. Briefly: Anti-Wolbachia Cell-Based Screen. Format: functional. Set-up: scale not given: in the data most compounds retested in dose-response had high values. The settings on record: 5 µM.
Turning to `COCCN(CCC#N)S(=O)(=O)c1ccc(F)cc1Cl`, the “Percent Effect” value is -17.33%.
In the case of `CCOC(=O)c1ccc(N2CCN(Cc3c(C)nn(C)c3Cl)CC2)nc1` it was -11.85%; in that of `N#CC1C(=O)Nc2c(cnn2C2CCCC2)C12CCCC2` (stereo unspecified), 15.25%; in that of `Cc1cc(C)nc(N(C)CCN(C)C2CCCC2)n1`, 8.027%.
With `Cc1ccc(Cl)c2c1C1(NC(=O)c3cccnc3N1)C(=O)N2` (stereo unspecified), the “Percent Effect” value is given as -5.673%.
In the case of `CC(Nc1ncnc2c1CCNC2)c1ccc2c(c1)CCCC2` (stereo unspecified) it was -81.25%; in that of `CC(C)c1cc(CN(C)C(=O)CN2CCNC2=O)no1`, 133%; in that of `CN1CCC(CNC(=O)Cc2ccc(N(C)C)cc2)CC1`, -0.2873%.
With `CC(C)[C@H](CO)Nc1nccc(-c2c[nH]nc2-c2ccncc2)n1` the figure was 88.77%; with `CC1c2ncc(COCC3CC3)n2CCN1C.O=C(O)C(F)(F)F` (stereo unspecified), -13.39%; with `Cc1nc(CN(C)C(=O)c2cccc(CC3CCNCC3)c2)no1`, -18.2%.
Take `O[C@H]1COCCN(Cc2cccc(C(F)(F)F)c2)C1`: the “Percent Effect” value was determined as 1.348%.
On to `CCN1CCCC1CN(Cc1cc[nH]n1)CC1CCN(CCOC)CC1` (stereo unspecified), for which the “Percent Effect” value is -0.05242%.
Consider `O=C1NCCN1C1CCN(CCc2cccs2)CC1`, for which the “Percent Effect” value is reported as 3.932%.
For `COCCN1CCN(Cc2ccc3nsnc3c2)[C@H]2CS(=O)(=O)C[C@H]21`, the “Percent Effect” value is 0.2231%.
For `Cc1nn(C)cc1S(=O)(=O)N[C@@H]1CCC[C@@H](N2CCCC2)[C@@H]1O`, the “Percent Effect” value is given as 95.33%.
In the case of `CCNc1ncc(C)c(-c2cnn(C)c2)n1` it was 108.7%; in that of `CCn1cc(CNC(C)c2noc(-c3ccc(Cl)cc3)n2)cn1` (stereo unspecified), 5.108%.
As to `COCCNc1ccc(CC2CCCN(C3CCOCC3)C2)nn1` (stereo unspecified), the “Percent Effect” value is 121.9%.
In the case of `CCCN(C(=O)CN1CCN(CC(C)O)CC1)C1=CCCCC1` (stereo unspecified) it was -2.912%; in that of `Cc1ccc2c(n1)N(CCN(C)C)CCN(C(=O)c1ccoc1)C2.O=C(O)C(F)(F)F.O=C(O)C(F)(F)F`, 2.564%; in that of `CC(=O)N1[C@H](Cn2cncn2)C[C@@H]2CN(C(=O)NC3CC3)CC[C@@H]21`, -0.06843%.
With `CC(C)COCC(NC(=O)c1cccnc1)c1ccco1` (stereo unspecified) the figure was -0.4808%.
In the case of `Cc1nccn1CCCC(=O)N1CCC(N(C)c2cccnn2)CC1`, the “Percent Effect” value was 114.4%.
With `COc1ccc(C)cc1NC(=O)Nc1cnc(N2CCCC2)nc1` the figure was 135.2%.
In the case of `O=C(O)C(F)(F)F.O=C([C@@H]1C[C@@H]2CCN(c3cccc(F)c3)C[C@H]2O1)N1CCCC1` it was 103.2%; in that of `O=C(NCCO)c1coc(Cn2cnc3ccccc32)n1`, -7.13%; in that of `Cc1nc(CNC(=O)C(C)(C)c2ccc(F)cc2)no1`, 7.656%.
With `CCN(C(=O)c1nc2c(s1)CCCN2C)C(C)C` the figure was 108.3%; with `CC(C)CN(Cc1cnn(C)c1)C(=O)C1COc2ccccc2C1` (stereo unspecified), -20.05%; with `Cc1nc(C)n(CC2CN(CCCc3ccccc3)CCO2)n1` (stereo unspecified), -18.17%.
Regarding `Cc1nn(C)c(C)c1CN(Cc1cccn1-c1ncccn1)C(C)C`, the “Percent Effect” value was -15.44%.
In the case of `CN(CCc1ccccn1)[C@@H]1CCN(c2cc(C(N)=O)ccn2)C[C@H]1O` it was -0.6803%; in that of `Cc1cccc(C2(NC(=O)CCN3C(=O)CCC3=O)CCCC2)c1`, -3.276%.
With `CN(CCOCC1CC1)C(=O)Nc1ccc([S+](C)[O-])cc1` (stereo unspecified) the figure was 90.95%; with `CCn1cc(CNC2CC(=O)N(CCc3cccc(Cl)c3)C2)cn1` (stereo unspecified), -6.807%; with `N#Cc1cc(NS(=O)(=O)c2ccc(C(=O)O)cc2F)ccc1F`, -1.66%.
In the case of `COCCCSc1ccc(NCc2cscn2)cc1` it was -5.261%; in that of `O=C(CCCc1cn[nH]c1)N1C[C@@H](CN2CCCC2)C[C@H](CO)C1`, -0.9744%.
For `Cc1ccc(S(=O)(=O)NCC2(O)CCOc3ccccc32)s1` (stereo unspecified), the “Percent Effect” value was 0.721%.
With `O=C(Cc1ccccn1)N1C[C@@H]2CC[C@H](C1)N(Cc1ccccc1)C2=O` the figure was -26.39%; with `CCN1CC2(CC1=O)CN(C(C)=O)CCN(C(=O)c1ccco1)C2` (stereo unspecified), 6.232%; with `Cc1ccnc(C(NC(=O)c2sc(C)nc2C)C2CC2)n1` (stereo unspecified), -13.48%.
With `Fc1cccc(CN2CCC(c3noc(-c4ccncc4)n3)CC2)c1F` the figure was 205.5%; with `Cc1nn(C)c2nc(NC(C)c3nnn[nH]3)sc12` (stereo unspecified), 114.7%; with `CCCS(=O)(=O)N1CC(=O)N(Cc2ccccc2OC)CC(O)C1` (stereo unspecified), 89.31%.
For `Cc1ccc(CN(C)C)cc1NC(=O)C1CC=CC1`, the “Percent Effect” value is recorded as -13.67%.
For `Cc1ncsc1CCN(C)Cc1cc2n(n1)CCN(Cc1ncc[nH]1)C2`, the “Percent Effect” value is on record as 0.3121%.
As for `O=C(c1c2c(N3CCCC3)ncnc2n2ccccc12)N1CCOCC1`, the “Percent Effect” value is -6.579%.
In the case of `COc1ccccc1-n1cc(C(=O)NCCn2nc(C)nc2C)cn1` it was 116.2%; in that of `CCn1cnnc1C1CCN(C(=O)c2cnn(C(C)(C)C)c2)CC1`, 107%; in that of `CCCn1ccc(C(=O)N2CCC(C)CC2)n1`, -7.324%.
For the compound `Cn1ccnc1CN1CCN(Cc2ccncc2)[C@@H]2CS(=O)(=O)C[C@@H]21`, the “Percent Effect” value was determined as 120.1%.
In the case of `CN(C)C(=O)CO[C@H]1CN(Cc2ccc(F)cc2)[C@@H]2CCCO[C@H]12.O=C(O)C(F)(F)F` it was -2.214%; in that of `Cc1c[nH]nc1C1CCN(S(=O)(=O)N(C)C)CC1`, -12.28%; in that of `O=S(=O)(N1CCOCC1)N1CCOC(CCc2ccccc2)C1` (stereo unspecified), -18.19%.
With `Cc1nn(C)c(C)c1CCC(=O)N1CC(c2cccnc2)C1` the figure was 23.02%; with `CN1CCC(Cc2nc(-c3cnccn3)n(C3CCS(=O)(=O)C3)n2)CC1` (stereo unspecified), -23.71%.
As for `Cn1cnnc1SCc1cc2c(cc1Cl)OCO2`, the “Percent Effect” value is on record as 116.9%.
With `Cc1cnc(NC(=O)N2CCCCCC2)s1` the figure was -6.378%.
With `CC(C)c1nc2cc(NC(=O)Cn3ccccc3=O)ccc2o1`, the “Percent Effect” value came out at 6.336%.
Regarding `O=C(COc1ccccc1)NS(=O)(=O)Cc1ccccc1`, the “Percent Effect” value was determined as 9%.
In the case of `CS(=O)(=O)N1CCCCC1CCc1ccc(O)cc1` (stereo unspecified) it was 6.219%; in that of `CC(C)(C)c1cc(NC(=O)C2COCCO2)n(-c2ccccn2)n1` (stereo unspecified), -13.16%.
Consider `O=C(Nc1ccccc1)C1CN(Cc2ccsc2)CC12CCOCC2.O=C(O)C(F)(F)F` (stereo unspecified), for which the “Percent Effect” value was 4.234%.
In the case of `O=C(Cn1cnc(NC(=O)c2ccccn2)n1)NCc1ccccc1` it was 11.88%.
Take `CC(C)NC(=O)N1CCC2(C1)CN(c1ccsc1)C(=O)CN2C.O=C(O)C(F)(F)F` (stereo unspecified): the “Percent Effect” value is reported as -13.82%.
With `O=C(Nc1ccccc1OC1CCOC1)c1ccon1` (stereo unspecified) the figure was -7.759%; with `COc1ccc(CN2C[C@@H](F)[C@@H](OCc3nc4ccccc4[nH]3)C2)cn1`, -8.557%.
In the case of `Cc1cccc(NC2CCN(C(=O)Nc3cc(F)ccc3F)CC2)n1` it was 100.1%.
In the case of `CC(C)N(CC(N)=O)Cc1cccc(C(F)(F)F)c1` it was -6.914%; in that of `COC(C)(C)C(=O)N1CCC(c2cc(CN(C)C)n(C)n2)CC1.Cl`, 119.7%; in that of `CCN1CCC2(CC1)CC(CC(=O)N(C)C)c1ccc(F)cc12` (stereo unspecified), 112.9%.
As for `CN(Cc1nnc2ccccn12)C(=O)CC1CCCCC1`, the “Percent Effect” value is -9.634%.
Turning to `CC(C)n1ncc2c1NC(=O)CC21C(=O)Nc2c(Cl)cccc21` (stereo unspecified), the “Percent Effect” value was -6.68%.
With `O=C(O)C(F)(F)F.O=C1COC2(CCN(c3cccc(F)c3)CC2)CN1Cc1ccccn1`, the “Percent Effect” value was -8.645%.
With `CC1CN(c2ccc(C#N)cn2)CCN1c1ccc2nncn2n1` (stereo unspecified) the figure was -4.12%; with `O=S(=O)(c1cc(F)ccc1F)N1CCCC1c1ccncc1` (stereo unspecified), 90.37%; with `CN(CCn1cccn1)C1CCCN(Cc2noc(C3CC3)n2)C1` (stereo unspecified), 100.3%.
For `c1ccc(-n2cc(CN3CCCC(Cn4cncn4)C3)nn2)cc1` (stereo unspecified), the “Percent Effect” value was 6.927%.
Regarding `CCC(C)NS(=O)(=O)Cc1cccc(NC(=O)C2=CCCC2)c1` (stereo unspecified), the “Percent Effect” value is recorded as -11.93%.
For `CC(=O)N(Cc1noc(C2CC2)n1)C1CCN(Cc2nccn2C)C1` (stereo unspecified), the “Percent Effect” value is 3.362%.
In the case of `COCCc1ncc(-c2c(C#N)c(N)nc3c2CCc2[nH]ccc2-3)cn1` it was -13.87%; in that of `O=C(CCCc1ccc(Cl)cc1)N1CCN(C(=O)c2ccc[nH]2)CC1`, -0.04512%; in that of `COCCN(Cc1ccncc1)C(=O)C1COc2c(cccc2OC)C1` (stereo unspecified), 4.804%.
With `O=C(O)C(F)(F)F.O=C1CCCN1Cc1nnn2c1CN(c1cccnc1)CCC2` the figure was 87.49%; with `COc1ccc(CCC(=O)N(C)CCN2CCOCC2)cc1OC`, 6.913%.
With `CC(=O)NCC(=O)N1CCCC2(CCC(=O)N(CCc3c[nH]cn3)C2)C1` (stereo unspecified), the “Percent Effect” value was 7.336%.
For the compound `Cc1ccoc1C(=O)N1CC[C@H]2OCC[C@@]2(COCc2ccncc2)C1`, the “Percent Effect” value is -2.681%.
For `CC(C#N)CSc1ccccc1NCC(=O)NC(=O)NC(C)(C)C` (stereo unspecified), the “Percent Effect” value is -19.45%.
For `CN(Cc1nc(-c2ccco2)no1)C1CCCN(c2cccnn2)C1` (stereo unspecified), the “Percent Effect” value is listed as 4.985%.
With `c1cc(CCN2CCC(c3n[nH]c(C4CC4)n3)CC2)ccn1` the figure was 9.327%; with `COCCCN1CC2(CCN(C(=O)c3ccc(=O)n(C)c3)CC2)CC1=O`, 118.9%.
For `COCCNC(=O)NCCS(=O)(=O)N1CCN(c2cccc(C)c2)CC1`, the “Percent Effect” value was found to be 9.148%.
With `COc1ccc(C)cc1CC(=O)N1CC[C@@]2(CCCO2)[C@@H](O)C1` the figure was 110.1%; with `O=C(CCNC(=O)C1=Cc2ccccc2OC1)Nc1cccnc1`, -5.743%; with `COCCN1CCO[C@@H]2CN(C(=O)NCc3ccccc3)CC[C@@H]2C1.O=C(O)C(F)(F)F`, -7.267%.
With `CC(=O)NCc1ccc(C(=O)N2CCCc3c(F)ccc(C)c32)cc1` the figure was -14.03%; with `CCn1cc(C(=O)N2CCOC(c3nc(-c4cccs4)no3)C2)cn1` (stereo unspecified), 116.8%.
For the compound `Cn1ccc(C(=O)N2CCOC(c3ccc(C(N)=O)cn3)C2)n1` (stereo unspecified), the “Percent Effect” value is listed as 91.81%.
With `O=C(c1cccc(CO)n1)N1CCOC(c2ccc(Cl)c(Cl)c2)C1` (stereo unspecified) the figure was -12.21%; with `CCC1=N[C@@]2(CC[C@@H]3CN(Cc4ccccc4F)C[C@@H]32)C(=O)N1CC.O=C(O)C(F)(F)F`, -10.67%; with `Cc1ccc(CN2Cc3ccnn3CC(C(=O)NCC3CC3)C2)o1.O=C(O)C(F)(F)F.O=C(O)C(F)(F)F` (stereo unspecified), 99%.
As to `O=C(NC1CC1)[C@@H]1CCO[C@@H]2CCN(CC3CCC3)C[C@H]21.O=C(O)C(F)(F)F`, the “Percent Effect” value is reported as -19.72%.
For the compound `CC1c2ncc(CN3CCN(C)CC3)n2CCN1Cc1ccc(F)cc1.O=C(O)C(F)(F)F.O=C(O)C(F)(F)F.O=C(O)C(F)(F)F` (stereo unspecified), the “Percent Effect” value worked out at 94.11%.
In the case of `COCc1ncn(Cc2nc(-c3ccc(OC)c(OC)c3)oc2C)n1` it was 7.274%.
